Assay outcomes (PubChem)
Only some compounds are listed: those with a hit (about 17% of all), similar ones and a draw of the others.
DT40 TDP1 no CPT: qHTS for Inhibitors of human tyrosyl-DNA phosphodiesterase 1 (TDP1): qHTS in cells in absence of CPT. 420,000 tested, 15% active. DT40 Tdp1-/- hTDP1 cells, no CPT, ATP luminescence, 48 h. AID 686978, 2013. Potency, µM (series often up to 46.2 µM), for inactives: top-dose activity change, negative = growth inhibition, hits mostly inhibitors; also: % is scaled to controls: 0 for no effect and ±100 for the full control effect; nearly all actives have a fitted effect of over 55% in size
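Seeded 400 DT40-hTDP1 cells/well (vehicle DMSO, no 20 nM CPT); pinned compounds; ≥48 hr at 37 °C; CellTiter-Glo luminescence as viability measure.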
TDP1 cell CPT: qHTS for Inhibitors of human tyrosyl-DNA phosphodiesterase 1 (TDP1): qHTS in cells in presence of CPT; chicken DT40 Tdp1-/-;hTDP1 cells + 20 nM CPT, ATP luminescence, 48 h; Potency, µM (series often up to 46.2 µM), without a hit: at the highest dose activity change, negative = growth inhibition, hits mostly inhibitors; 420,000 tested, 12% active; also: % is scaled to controls: 0 for no effect and ±100 for the full control effect; nearly all actives have a fitted effect of over 55% in size
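Chicken DT40 Tdp1-/- cells complemented with human TDP1, 400 cells/well, exposed to compounds plus 20 nM camptothecin for at least 48 h at 37 C; viability read as ATP content by CellTiter-Glo luminescence.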
ClpP mod: qHTS Assay for Activators of ClpP; Potency, µM (top dose mostly 57.5 µM), inactives show top-dose activity change, negative = active; purified B. subtilis ClpP, FRET peptide cleavage, 20 min; 340,000 tested, 1.9% active; active = well fitted falling curve with a large enough effect; inconclusive = small, poorly fitted or top-dose-only effect; inactive = no such curve, though single readings can be large or run the other way; also: the source files actives as falling curves though it sought activators and does not explain the sign; nearly all actives have a fitted effect of over 65% in size
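Purified B. subtilis ClpP, 10 microg/mL final in Tris/HCl pH8 with KCl, BSA, glycerol and Tween-20, cleaved an Abz/nitrotyrosine-quenched decapeptide. Fluorescence (ex 320, em 430) was read at 0 and 20 min at room temperature. Delta was normalized to 5.8 microM ADEP and DMSO/no-enzyme controls.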
TDP1 block: qHTS Assay for Inhibitors of Tyrosyl-DNA Phosphodiesterase (TDP1). Tyrosyl-DNA phosphodiesterase 1 (Homo sapiens), Q9NUW8. recombinant TDP1, AlphaScreen DNA substrate cleavage. Potency, µM (series often up to 130 µM), for inactives: at the top dose activity change, negative = inhibition, most hits filed as inhibitors. 350,000 tested, 0.28% active. AID 485290, 2010; also: % is scaled to controls: 0 for no effect and ±100 for the full control effect; nearly all actives have a fitted effect of over 40% in size
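Here, a 5' biotin and 3' phosphotyrosine-FITC DNA oligonucleotide reports Tdp1 activity: intact substrate bridges AlphaScreen beads, while cleavage leaves a 3' phosphate and drops signal. All incubations at room temperature.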
Numbers without * were called inactive; ? = inconclusive; / = not tested or not shown; [ ] = another dose, or the depositor's remark. Unless noted, calls follow the shape of the dose curve; as a rule, active = well fitted curve in the direction sought with a large enough effect; inconclusive = small, poorly fitted or top-dose-only effect, or another doubt; inactive = no such curve, though single readings can be large; an effect the other way counts as inactive or inconclusive. Potency is read from the fitted curve at half-maximal effect.

SMILES	DT40 TDP1 no CPT	TDP1 cell CPT	ClpP mod	TDP1 block
C[C@]12c3[nH]c4ccc(Cl)cc4c3CCN1C(=O)[C@@H](CC(=O)NCc1cccc(C(F)(F)F)c1)C[C@@H]2C(=O)N1CCCCC1	21µM*	?	2%	1%[56.1 µM]
Cc1cc2nc(-c3ccc(SCc4ccccc4C#N)nc3)[nH]c2cc1C	16µM*	?	?	0%
CCOC(=O)c1c(S(=O)(=O)NCC(C)c2ccccc2)c(C)n(C)c1C (stereo not given)	-18%	-13%	-3%	3%
COc1ccc(-n2c(CC3C(=O)Nc4ccc(C)cc43)nc3ccccc3c2=O)cc1 (stereo not given)	?	?	-1%	5%
CCOC(=O)c1cn2nc(-c3ccc(OCC)cc3)cc2nc1C1CCN(C(=O)OC(C)(C)C)CC1	16µM*	?	-10%	2%
c1ccc(Cc2noc(CN3CCN(CCOc4ccccc4)CC3)n2)cc1	-5%	-27%	-1%	/
CCOc1ccc(S(=O)(=O)N2CCNC(=O)C2)cc1	9%	-8%	-3%	1%
CN1c2ccccc2-c2ccccc2S1(=O)=O	?	32µM*	1%	/
CCCOc1ncnc2c1[nH]c1ccccc12	21µM*	23µM*	14µM*	6%
COc1ccccc1-c1coc2cc(OC(=O)/C=C/c3ccccc3)ccc2c1=O	-21%	-29%	-15%	1%
O=S(=O)(Nc1cc(Sc2ncn[nH]2)c(O)c2ccccc12)c1ccccc1	2.1µM*	1.2µM*	/	11%
COc1ccc(S(=O)(=O)N2CCC(C(=O)NCc3cccnc3)CC2)cc1C	-11%	-20%	/	/
CCOC(=O)C1CCCN(C(=O)c2ccccc2)CC1 (stereo not given)	9%	-5%	-1%	/
C/C=C/OC(=O)NC(c1ccccc1)[C@]1(C(C)=O)CCCC1=O (stereo not given in full)	/	/	/	5%[21 µM]
CCN(c1ccccc1)S(=O)(=O)c1ccc(F)c(C(=O)Nc2ccc(C)cc2)c1	12µM*	9.2µM*	-3%	5%
COc1ccc(C(CNC(=O)c2cccc(S(=O)(=O)Nc3cccc(C)c3)c2)N2CCOCC2)cc1 (stereo not given)	?	?	-1%	4%
O=C(Nc1cc(Cl)ccc1N1CCOCC1)c1ccco1	-9%	1%	-3%	2%
Cn1nc(-c2ccc(Cl)cc2)cc1NC(=O)CSCC(=O)O	4%	1%	-1%	5%
O=C(NCc1ccc(F)cc1)c1ccc(NC(=O)N2CC3CCCN3c3ccccc32)cc1 (stereo not given)	12µM*	16µM*	-8%	8%
NC[C@H]1O[C@H](O[C@H]2[C@H](O)[C@@H](O[C@H]3O[C@H](CO)[C@@H](O)[C@H](N)[C@H]3O)[C@H](N)C[C@@H]2N)[C@H](N)[C@@H](O)[C@@H]1O	-24%	?	/	/
CCOC(=O)c1ccc(N2C(=O)c3[nH]nc(-c4ccc(OC)cc4)c3C2c2ccccc2Cl)cc1 (stereo not given)	23µM*	18µM*	1%	2%
COC(=O)c1ccc(C(NC(=O)OCc2ccccc2)/C(=C/[C@@H](C)C(=O)NC2CCCCC2)c2cccnc2)cc1 (stereo not given in full)	/	/	/	12%
Cc1cccc(Nc2nc(N)c([N+](=O)[O-])c(N3CCCC(C)C3)n2)c1 (stereo not given)	10µM*	13µM*	-3%	5%
CCn1c(=O)cc(OCC(=O)N2CCN(C(=O)c3ccco3)CC2)c2ccccc21	-21%	?	-18%	2%
COc1ccc(S(=O)(=O)N2CCN(C(=O)Cc3ccsc3)CC2)cc1	?	-17%	1%	-2%
CCNCCCNCCCCNCCCNCC	5.3µM*	3.8µM*	/	10%[56.1 µM]
Cc1cc(Br)ccc1OCC(=O)NNC(=O)c1cnccn1	21µM*	?	2%	4%
